Counter-ions that a name gives are not always drawn.

In this test the test system is FLX1 + dox-induced PRKAR1A G325D. The experiment in a line: difference in log2 fold change of viability vs plate median (dox-induced PRKAR1A G325D minus uninduced); higher = compound less effective when PKA is inhibited. The note with it: concentration: not stated (2 or 5 uM); 5 days. The procedure: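 For each plate a log2 fold change vs the plate median was derived, and the values without dox were subtracted from those with dox, averaged over three biological replicates.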
On to `CNCc1ccc(-c2cc(-c3nc(-c4ccc(S(=O)(=O)C(C)C)cc4)cnc3N)on2)cc1`, for which the “difference in log2 fold change of viability” value (shortened to “difference in log2 fold change”) was -0.00074.

Turning to `O=C(NOC[C@H](O)CO)c1ccc(F)c(F)c1Nc1ccc(I)cc1F`, the “difference in log2 fold change” value is -1.04. The value for `CNc1nc(Nc2cnn([C@H]3CCN(C4COC4)C[C@@H]3F)c2Cl)ncc1C(F)(F)F` was -0.177; that for `CCN(CC)CCNC(=O)c1c(C)[nH]c(/C=C2\C(=O)Nc3ccc(F)cc32)c1C` [Sunitinib Malate] was -0.043. The value for `CCN1/C(=C/C(C)=O)Sc2ccc(OC)cc21` was -0.074; that for `CC(=O)Nc1nc(C)c(-c2ccc(Cl)c(S(=O)(=O)NCCO)c2)s1` was 1.62; that for `CCn1c(=O)c(-c2ccc(-c3cncs3)cc2Cl)cc2cnc(Nc3ccc(N4CCN(C)CC4)cc3)nc21` was -0.943.

Regarding `NC1(c2ccc(-c3nc4ccn5c(=O)[nH]nc5c4cc3-c3ccccc3)cc2)CCC1`, the “difference in log2 fold change” value is 0.0391. For the molecule `COc1cc2c(Oc3ccc(NC(=O)C4(C(=O)Nc5ccc(F)cc5)CC4)cc3F)ccnc2cc1OCCCN1CCOCC1`, the “difference in log2 fold change” value was -0.0914. Consider `COc1cc(CCc2cc(NC(=O)c3ccc(N4CC(C)NC(C)C4)cc3)n[nH]2)cc(OC)c1` (stereo not drawn), for which the “difference in log2 fold change” value was -0.468. The value for `NCC(=O)Nc1ccc(-n2nc(C(F)(F)F)cc2-c2ccc3c(ccc4ccccc43)c2)cc1` was 0.186.

In the case of `CCc1cnn2c(NCc3ccc[n+]([O-])c3)cc(N3CCCC[C@H]3CCO)nc12`, the “difference in log2 fold change” value amounted to 0.265. Consider `Cc1nc(NC(=O)N2CCC[C@H]2C(N)=O)sc1-c1ccnc(C(C)(C)C(F)(F)F)c1` [Alpelisib (BYL719)], for which the “difference in log2 fold change” value amounted to 0.385. Turning to `COc1ccc(CNC(=O)Nc2ncc([N+](=O)[O-])s2)cc1`, the “difference in log2 fold change” value amounted to 0.288.

For `CCn1c2ccccc2c2cc(Nc3ccnc(NCCCN4CCOCC4)n3)ccc21`, the “difference in log2 fold change” value was determined as 0.808.

Consider `Oc1c2ccccc2c2c3c(cccc13)N=N2`, for which the “difference in log2 fold change” value was 0.149. The value for `C=CC(=O)Nc1cccc(Nc2nc(Nc3ccc(Oc4ccnc(C(=O)NC)c4)cc3)ncc2F)c1` was -0.452; that for `C[C@@H]1COC(Nc2ccc3ncnc(Nc4ccc(OCc5nccs5)c(Cl)c4)c3c2)=N1` [Varlitinib] was -0.557. For the molecule `Cc1c(F)cc(C(=O)NC2CC2)cc1-c1ccc(C(=O)NCC(C)(C)C)cn1`, the “difference in log2 fold change” value is -0.0149. The value for `CN1CCC(CNc2ccc3ncc(-c4cccc(OC(F)(F)F)c4)n3n2)CC1` [SGI-1776 free base] was -0.0813; that for `Cc1cc(F)c(Nc2ncnc3cc(OCc4ccccc4)ccc23)cc1O` was 0.0836. With `CCOc1cc(C(=O)N2CCC(N3CCN(C)CC3)CC2)ccc1Nc1ncc2c(n1)N(C1CCCC1)c1ccccc1C(=O)N2C`, the “difference in log2 fold change” value was found to be 0.00328.

Turning to `C=CC(=O)N1CCC[C@@H](n2nc(-c3ccc(Oc4ccccc4)cc3)c3c(N)ncnc32)C1`, the “difference in log2 fold change” value is -2.14. The value for `CCc1ccc(/C=C2/SC(=S)NC2=O)cc1` was 0.116. For `CNC(=O)c1nn(C)c2c1C(C)(C)Cc1cnc(Nc3ccc(N4CCN(C)CC4)cc3)nc1-2`, the “difference in log2 fold change” value was 0.64. Consider `NC(=O)c1ncn([C@@H]2O[C@H](CO)[C@@H](O)[C@H]2O)c1N` [AICAR (Acadesine)], for which the “difference in log2 fold change” value was -0.0733. For `O=C(Nc1cccc(Nc2ncc(Br)c(NCCc3cnc[nH]3)n2)c1)N1CCCC1`, the “difference in log2 fold change” value was found to be 0.799. Consider `N#C/C(=C(/N)Sc1ccc(N)cc1)c1ccccc1C(F)(F)F`, for which the “difference in log2 fold change” value turned out to be 0.1.

Regarding `CC[C@@H]1C(=O)N(C)c2cnc(Nc3ccc(C(=O)NC4CCN(C)CC4)cc3OC)nc2N1C1CCCC1`, the “difference in log2 fold change” value came to 0.0323. The value for `CN1CCN(c2ccc(Nc3cc(-c4cccc(-n5ccc6cc(C7CC7)cc(F)c6c5=O)c4CO)cn(C)c3=O)nc2)CC1` was -0.059.

Turning to `O=C1NC(=O)C(c2cnc3ccccn23)=C1c1cn2c3c(cc(F)cc13)CN(C(=O)N1CCCCC1)CC2`, the “difference in log2 fold change” value was 0.116. In the case of `O=C(Nc1cc(C(F)(F)F)cc(C(F)(F)F)c1)c1cc(Cl)ccc1O`, the “difference in log2 fold change” value was -0.138. For `CNC(=O)Nc1ccc(-c2nc(N3CC4CCC(C3)O4)c3cnn(C4CCC5(CC4)OCCO5)c3n2)cc1`, the “difference in log2 fold change” value amounted to 1.48. For the molecule `CNC(=O)c1cc(Oc2ccc(NC(=O)Nc3ccc(Cl)c(C(F)(F)F)c3)cc2)ccn1` [Sorafenib], the “difference in log2 fold change” value worked out at 0.0478. With `CN1CC[C@H](c2c(O)cc(O)c3c(=O)cc(-c4ccccc4Cl)oc23)[C@H](O)C1` [Flavopiridol HCl], the “difference in log2 fold change” value came out at 0.222.

Regarding `CC1(COc2ccc3c(c2)ncn3-c2ccc3cccc(N4CCC(N)CC4)c3n2)COC1`, the “difference in log2 fold change” value is -0.0241. With `CN1CCN(S(=O)(=O)c2ccc(-c3cnc(N)c(C(=O)Nc4cccnc4)n3)cc2)CC1`, the “difference in log2 fold change” value was -0.529. As to `CCc1nc(-c2cccc(C)c2)c(-c2ccnc(NC(=O)c3ccccc3)c2)s1`, the “difference in log2 fold change” value was 0.387.

Values taken from the supplement of paper PMC9925115.
